Results on nine compounds are retold here after PubChem BioAssay (NCI).

Structures are written as SMILES. The panel holds about 83,000 compounds, 20% with a hit somewhere; the sample as a whole holds those more often.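 Method: cells in 96-well plates; compound added at one concentration; 48 h incubation; percent growth measured; values under 10 scored active.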 Values without a mark were called inactive. Activity calls are given as the source filed them.

Some test systems named below: NCI-H23 lung; NCI-H226 lung; NCI-H322M lung; HOP-62 NSCLC; NCI-H460 lung; HOP-92 NSCLC; NCI-H522 lung; A549/ATCC NSCLC; 786-0 renal; COLO 205 colon; DU-145 prostate; MALME-3M melanoma; MDA-MB-231 breast; RXF 393 renal; SF-268 CNS; SF-295 CNS; SF-539 CNS; UACC-257 melanoma; M14 melanoma.
Test in all cases: NCI-60 one-dose screen, 48 h (100 = growth as untreated, 0 = no growth, -100 = all killed)
Common to all, as to details: 10 µM unless noted

Regarding `O=C(Cn1c(/C=C/c2cccc([N+](=O)[O-])c2)nc2ccccc2c1=O)Nc1ccccc1`, the growth was 77.2% in the experiment with NCI-H23 lung; 75.7% in the experiment on NCI-H226 lung; 83.9% in the experiment with NCI-H322M lung; 53.6% in the experiment on HOP-62 NSCLC; 67.2% in the experiment on NCI-H460 lung; 64.2% with HOP-92 NSCLC. Also, the growth with NCI-H522 lung was 91.8%; in the experiment with A549/ATCC NSCLC it was 56.1%; in the experiment with 786-0 renal, 59.6%; with COLO 205 colon, 81.1%; in the experiment on DU-145 prostate it was 69.4%; with MALME-3M melanoma, 75.1%. For the same compound, the growth is 33.8% with MDA-MB-231 breast; 55.5% in the experiment on RXF 393 renal; 78.5% in the experiment with SF-268 CNS; 68.5% in the experiment with SF-295 CNS; 8.73% (active) in the experiment on SF-539 CNS; 104% in the experiment with UACC-257 melanoma. Also, the growth with M14 melanoma was 70.6%.

As for `NS(=O)(=O)c1ccc(-n2cc(-c3cccc(NC(=O)c4ccc(Cl)c(C(F)(F)F)c4)c3)nn2)cc1`, the growth is -4.59% (active) in the experiment with NCI-H23 lung; 10% in the experiment on NCI-H226 lung; 33.4% with NCI-H322M lung; 3.02% (active) in the experiment on HOP-62 NSCLC; 18.1% with NCI-H460 lung; -5.36% (active) in the experiment on HOP-92 NSCLC. Besides, the growth in the experiment with NCI-H522 lung was 45.8%; with A549/ATCC NSCLC it was 4.33% (active); in the experiment on 786-0 renal, 22.5%; with COLO 205 colon, 2.2% (active); with DU-145 prostate, 18.3%; with MALME-3M melanoma, 39.9%. Also, the growth is -5.26% (active) in the experiment on MDA-MB-231 breast; 29.4% in the experiment on SF-268 CNS; 7.53% (active) in the experiment on SF-295 CNS; -38.8% (active) with SF-539 CNS; 39.1% with UACC-257 melanoma; 16.2% in the experiment with M14 melanoma.

Turning to `C[C@H]1CN(C(=O)c2ccc3c(NNC(=O)c4ccncn4)nc4cc(F)c(F)cc4n23)CCN1`, the growth in the experiment on NCI-H23 lung is 37.5%; with NCI-H226 lung, 6.31% (active); in the experiment with NCI-H322M lung, 32.2%; in the experiment on HOP-62 NSCLC it was 18.7%; with NCI-H460 lung, 6.66% (active); in the experiment with HOP-92 NSCLC, 65.4%. Moreover, the growth is 67.9% with NCI-H522 lung; 19.4% with A549/ATCC NSCLC; -14.4% (active) in the experiment on 786-0 renal; 9.98% (active) in the experiment on COLO 205 colon; 41.3% in the experiment on DU-145 prostate; 33.6% in the experiment on MALME-3M melanoma. The growth in the experiment on MDA-MB-231 breast is 45.7%; in the experiment with RXF 393 renal, 52.9%; in the experiment on SF-268 CNS, 27.4%; with SF-295 CNS, 12.4%; with SF-539 CNS, 8.55% (active); in the experiment with UACC-257 melanoma, 22.3%. In addition, in the experiment with M14 melanoma, the growth was -24.8% (active).

With `CCN1CCN(Cc2ccc(C(=O)Nc3cccc(C#Cc4cccc5[nH]nc(N)c45)c3)cc2C(F)(F)F)CC1`, the growth is -82.6% (active) in the experiment on NCI-H23 lung; -35.2% (active) in the experiment with NCI-H226 lung; -95.2% (active) with NCI-H322M lung; -66.1% (active) in the experiment with HOP-62 NSCLC; -39.2% (active) in the experiment with NCI-H460 lung; -69.8% (active) with HOP-92 NSCLC. For the same compound, the growth was -59.9% (active) in the experiment on NCI-H522 lung; -84.8% (active) in the experiment with A549/ATCC NSCLC; -98.5% (active) with 786-0 renal; -86.6% (active) in the experiment with COLO 205 colon; -41.8% (active) in the experiment on DU-145 prostate; -76.2% (active) in the experiment with MALME-3M melanoma. For the same compound, the growth in the experiment with MDA-MB-231 breast is -90.8% (active); in the experiment with RXF 393 renal, -87.6% (active); in the experiment with SF-268 CNS, -61.6% (active); in the experiment on SF-295 CNS, -87.1% (active); in the experiment on SF-539 CNS it was -97.4% (active); in the experiment with UACC-257 melanoma it was -89.3% (active). Also, the growth in the experiment with M14 melanoma was -95.2% (active).

As to `O=C(NNc1nc2cc(F)ccc2n2c(CN3CCCCC3)ccc12)c1cnccn1`, the growth in the experiment on NCI-H23 lung is -21.3% (active); with NCI-H226 lung it was -24.6% (active); with NCI-H322M lung it was -7.19% (active); with HOP-62 NSCLC, -59.2% (active); in the experiment on NCI-H460 lung it was -11.7% (active); in the experiment on HOP-92 NSCLC, -24.8% (active). The growth in the experiment on NCI-H522 lung was -50.9% (active); in the experiment with A549/ATCC NSCLC it was -76.8% (active); with 786-0 renal, -98.3% (active); in the experiment on COLO 205 colon it was -50.5% (active); with DU-145 prostate, -43.7% (active); in the experiment on MALME-3M melanoma it was 22.6%. The growth with MDA-MB-231 breast is -31.1% (active); in the experiment with RXF 393 renal, -83.3% (active); in the experiment with SF-268 CNS, -20.9% (active); with SF-295 CNS, -92% (active); in the experiment with SF-539 CNS it was -66% (active); with UACC-257 melanoma, -81.1% (active). Also, in the experiment on M14 melanoma, the growth is -86.5% (active).

As for `COc1cccc(/C=C/C(=O)c2ccc(OC)c(S(N)(=O)=O)c2)c1`, the growth with NCI-H23 lung was 15.1%; in the experiment with NCI-H226 lung it was 53.9%; in the experiment with NCI-H322M lung, 22.2%; with HOP-62 NSCLC, 21.4%; in the experiment with NCI-H460 lung, 16.2%; in the experiment with HOP-92 NSCLC it was 55.9%. Further, the growth in the experiment with NCI-H522 lung is -65.1% (active); in the experiment with A549/ATCC NSCLC it was 10.3%; in the experiment on 786-0 renal it was 14.6%; with COLO 205 colon, -18.4% (active); in the experiment on DU-145 prostate, 31.8%; with MALME-3M melanoma, 71.2%. Moreover, the growth in the experiment on MDA-MB-231 breast was 49.4%; in the experiment with RXF 393 renal it was 41.7%; in the experiment with SF-268 CNS, 39.5%; with SF-295 CNS it was 34.6%; in the experiment on SF-539 CNS, -11.6% (active); in the experiment on UACC-257 melanoma, 65.8%. The growth with M14 melanoma is 41.2%.

On to `COc1ccc(C(=O)/C=C/c2ccccc2Br)cc1S(N)(=O)=O`, for which the growth in the experiment with NCI-H23 lung was -21.4% (active); in the experiment with NCI-H226 lung, 21.5%; with NCI-H322M lung, 20.6%; in the experiment on HOP-62 NSCLC it was -18.7% (active); with NCI-H460 lung, 1.47% (active); in the experiment on HOP-92 NSCLC, 76.8%. Also, the growth with NCI-H522 lung is -67% (active); in the experiment with A549/ATCC NSCLC, -81.4% (active); with 786-0 renal, -78% (active); with COLO 205 colon, -72.8% (active); in the experiment on DU-145 prostate, -31.7% (active); in the experiment on MALME-3M melanoma, 62.3%. In addition, the growth is -20.8% (active) in the experiment with MDA-MB-231 breast; -70% (active) in the experiment on RXF 393 renal; 14.2% in the experiment with SF-268 CNS; -76.6% (active) in the experiment on SF-295 CNS; -74.9% (active) in the experiment on SF-539 CNS; 15.5% with UACC-257 melanoma. Moreover, the growth in the experiment on M14 melanoma was -11.7% (active).

As for `COc1cc(OC)cc(-c2cc3ccc(N(C)C)cc3c(=O)[nH]2)c1`, the growth in the experiment with NCI-H23 lung is 44.1%; in the experiment on NCI-H226 lung, 23%; with NCI-H322M lung it was 52.9%; with HOP-62 NSCLC it was 53%; with NCI-H460 lung it was 9.42% (active); in the experiment on HOP-92 NSCLC, 94.2%. For the same compound, the growth in the experiment with NCI-H522 lung is -19.2% (active); in the experiment with A549/ATCC NSCLC, 24.4%; with 786-0 renal it was 29.9%; in the experiment on COLO 205 colon, -44.8% (active); with DU-145 prostate it was 21.5%; in the experiment on MALME-3M melanoma, 59.3%. In addition, the growth in the experiment with MDA-MB-231 breast was 33.1%; with RXF 393 renal, 80.5%; in the experiment with SF-268 CNS, 36.3%; in the experiment on SF-295 CNS, 16.2%; in the experiment on SF-539 CNS it was -1.21% (active); in the experiment with UACC-257 melanoma, 75.7%. Besides, in the experiment on M14 melanoma, the growth is 10.7%.

Regarding `COc1ccc(C(=O)Nc2n[nH]c(Nc3ccccc3)c2C#N)cc1`, the growth with NCI-H23 lung was 110%; in the experiment on NCI-H226 lung it was 117%; in the experiment on NCI-H322M lung, 106%; in the experiment on HOP-62 NSCLC, 124%; in the experiment with NCI-H460 lung, 101%; in the experiment with HOP-92 NSCLC it was 125%. Moreover, the growth with NCI-H522 lung is 104%; in the experiment with A549/ATCC NSCLC it was 117%; in the experiment on 786-0 renal, 104%; in the experiment on COLO 205 colon, 106%; in the experiment on DU-145 prostate, 119%; in the experiment with MALME-3M melanoma it was 97.8%. The growth in the experiment on MDA-MB-231 breast was 103%; in the experiment with RXF 393 renal it was 118%; in the experiment on SF-268 CNS, 97.3%; in the experiment on SF-295 CNS it was 92.8%; with SF-539 CNS, 98.3%; in the experiment on UACC-257 melanoma it was 137%. In addition, the growth in the experiment on M14 melanoma was 109%.
